# Reference: the supplement of paper PMC6555819
# Legend:
# Experiment in all cases: PBM binding z-score (relative to random genomic background probes); higher = stronger binding; sequences stand for … in GC…GCGATTGACAGCGTAGAATGAAGG
# [1] = test system: FXR:RXRa (NR concentration 270 nM, RXRa partner concentration 90 nM)
# Procedure, shortened: (§1)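 For binding z-scores, the reference was random background probes on custom Agilent 4×180K protein-binding microarrays. These arrays were incubated 1 h with ligand-free nuclear receptor dimers in PBS pH 7.4, 2% milk, 0.02% Triton X-100, 1 mM DTT, 0.2 mg/mL BSA and 0.4 mg/ml salmon testes DNA. Fluorescence was scanned after antibody detection of each partner (one per run) and regression-normalized.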
# [2] = test system: LXRa:RXRa (NR concentration 270 nM, RXRa partner concentration 90 nM)
# Procedure, shortened: as §1
# [3] = test system: LXRa homodimer (NR concentration 270 nM)
# Procedure, shortened: as §1
# [4] = test system: LXRb:RXRa (NR concentration 270 nM, RXRa partner concentration 90 nM)
# Procedure, shortened: as §1
# [5] = test system: LXRb homodimer (NR concentration 270 nM)
# Procedure, shortened: as §1
# [6] = test system: PPARa:RXRa (NR concentration 270 nM, RXRa partner concentration 90 nM)
# Procedure, shortened: as §1
# [7] = test system: PPARg:RXRa (NR concentration 180 nM, RXRa partner concentration 90 nM)
# Procedure, shortened: as §1
# [8] = test system: PPARg:RXRa 270nM:90nM, anti-RXR (NR concentration 270 nM, RXRa partner concentration 90 nM)
# Procedure, shortened: as §1
# [9] = test system: PPARg:RXRa 30nM:10nM, anti-RXR (NR concentration 30 nM, RXRa partner concentration 10 nM)
# Procedure, shortened: as §1
# [10] = test system: PPARg:RXRa 90nM:30nM, anti-RXR (NR concentration 90 nM, RXRa partner concentration 30 nM)
# Procedure, shortened: as §1
# [11] = test system: PPARg:RXRa DBDmut IVT, anti-RXR (DBD mutation: RXRa K156A/R161A, NR concentration 270 nM, RXRa partner concentration 90 nM)
# Procedure, shortened: as §1
# [12] = test system: PPARg:RXRa IVT, anti-PPARg (NR concentration 270 nM, RXRa partner concentration 90 nM)
# Procedure, shortened: as §1
# [13] = test system: PPARg DBDmut:RXRa IVT, anti-PPARg (DBD mutation: PPARg1 K132A/R137A, NR concentration 270 nM, RXRa partner concentration 90 nM)
# Procedure, shortened: as §1
# [14] = test system: PPARg DBDmut IVT, anti-PPARg (DBD mutation: PPARg1 K132A/R137A, NR concentration 270 nM)
# Procedure, shortened: as §1
# [15] = test system: PPARg homodimer (NR concentration 180 nM)
# Procedure, shortened: as §1
# [16] = test system: PXR:RXRa (NR concentration 270 nM, RXRa partner concentration 90 nM)
# Procedure, shortened: as §1
# [17] = test system: PXR homodimer (NR concentration 270 nM)
# Procedure, shortened: as §1
# [18] = test system: RARa:RXR (NR concentration 270 nM, RXRa partner concentration 90 nM)
# Procedure, shortened: as §1
# [19] = test system: RARa homodimer (NR concentration 270 nM)
# Procedure, shortened: as §1
# [20] = test system: RARb:RXRa (NR concentration 270 nM, RXRa partner concentration 90 nM)
# Procedure, shortened: as §1
Sequence,PBM binding z-score [1],PBM binding z-score [2],PBM binding z-score [3],PBM binding z-score [4],PBM binding z-score [5],PBM binding z-score [6],PBM binding z-score [7],PBM binding z-score [8],PBM binding z-score [9],PBM binding z-score [10],PBM binding z-score [11],PBM binding z-score [12],PBM binding z-score [13],PBM binding z-score [14],PBM binding z-score [15],PBM binding z-score [16],PBM binding z-score [17],PBM binding z-score [18],PBM binding z-score [19],PBM binding z-score [20]
TGACCAAGGTGAAAGGTCGTTGATGCACGCCTTG,3.6,2.98,0.293,2.62,-0.814,5.24,8.5,7.41,6.27,7.51,2.01,4.8,0.518,-0.282,1.58,3.75,-0.00693,5.22,-0.166,3.03
CCTACTGGGCCACGAAAGGTTATTGATTCAGTGA,0.471,1.28,0.5,1.1,-0.501,2.58,2.37,2.81,0.563,1.69,5.07,5.34,0.351,-0.129,0.506,1.43,0.179,1.78,0.179,1.39
ACTATTAGGTGAGACGAGGGCAACCGATAGGTTG,1.3,0.503,0.00247,0.202,-0.293,1.5,1.44,1.19,0.65,0.864,4.85,3.95,1.23,0.854,1.46,2.81,0.453,1.39,0.564,1.64
TCTCGTAGATCAATAGAGGTTAAGAAAGTGCGCT,0.399,3.34,0.504,1.71,-0.598,1.62,-0.218,1.6,2.83,2.12,1.66,0.219,0.246,0.204,0.0307,3.08,0.105,1.6,0.0805,0.751
ATATCTAGGTAACCAAGTTCAGTGAATGCCGAAC,0.636,0.866,0.932,0.565,0.434,2.98,4.48,3.23,1.23,2.32,6.87,6.81,1.28,1.43,1.06,2.01,1.85,0.933,0.953,1.39
CGTCCAAGGTCAATACTAGGTCAGTGAAAGCATT,6.7,5.42,3.65,4.71,1.55,5.33,4.52,4.7,2.1,3.73,3.77,5,0.518,0.663,3.8,4.37,1.76,5.42,0.743,5.22
TCTATTAGTTGAAGGGCAACCGCCGAGTCCGTTT,0.913,0.871,0.578,0.586,0.231,0.935,-0.454,2.19,3.81,2.91,2.32,0.783,0.465,1.32,1.11,0.779,0.698,0.905,1.14,1.74
